LmPK inh: inhibitors of Leishmania mexicana pyruvate kinase. Q27686. purified LmPK, Kinase-Glo ATP luminescence, 1 h. AID 1721. Potency, µM (top dose mostly 57.5 µM), inactives show top-dose activity change, negative = inhibition, usual class: inhibitors. actives 0.37% (n = 290,000); also: potency is read from the fitted curve at half-maximal effect; % is scaled to controls: 0 for no effect and ±100 for the full control effect
Target sequence (Q27686 whole entry, looked up): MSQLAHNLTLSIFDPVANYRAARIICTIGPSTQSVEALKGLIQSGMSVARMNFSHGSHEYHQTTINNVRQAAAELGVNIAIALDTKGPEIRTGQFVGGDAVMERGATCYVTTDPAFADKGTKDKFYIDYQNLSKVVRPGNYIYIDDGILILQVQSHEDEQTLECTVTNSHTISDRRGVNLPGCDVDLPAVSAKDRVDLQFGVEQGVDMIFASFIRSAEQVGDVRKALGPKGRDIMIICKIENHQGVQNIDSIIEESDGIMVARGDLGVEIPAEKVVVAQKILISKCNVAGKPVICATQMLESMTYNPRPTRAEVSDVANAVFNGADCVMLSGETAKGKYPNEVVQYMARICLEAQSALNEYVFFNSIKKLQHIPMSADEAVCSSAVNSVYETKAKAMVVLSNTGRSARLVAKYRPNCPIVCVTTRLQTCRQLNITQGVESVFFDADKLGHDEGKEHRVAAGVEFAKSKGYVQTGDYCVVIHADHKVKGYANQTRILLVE
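0.1 nM LmPK, 0.5 mM PEP, 0.1 mM ADP; 50 mM imidazole pH 7.2, 7 mM MgCl2, 50 mM KCl; 1 h RT. Kinase-Glo luminescence readout, normalized to no-enzyme (full inhibition) and uninhibited wells.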
RE007 growth inh: less growth of the S. pombe RE007 Vpr strain; S. pombe RE007 Vpr strain, BacTiter-Glo ATP luminescence, 24 h; Potency, µM (series often up to 92.2 µM), for the others: at the highest dose activity change, negative = less growth, usual class: inhibitors; actives 0.21% (n = 360,000); AID 651644; active = well fitted falling curve with a large enough effect; inconclusive = small, poorly fitted or top-dose-only effect; inactive = no such curve, though single readings can be large or run the other way; also: potency is read from the fitted curve at half-maximal effect; % is scaled to controls: 0 for no effect and ±100 for the full control effect; nearly all actives have a fitted effect of over 50% in size
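Fission yeast RE007 carrying one integrated HIV-1 vpr copy, seeded at OD 0.01 in PMG+AL medium with 23 nL pinned compound. Grown 24 h at 30 degrees; viability read by BacTiter-Glo luminescence after 5 min.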
Tb PYK inh: blocks Trypanosoma brucei pyruvate kinase. Potency, µM (doses to about 76.8 µM), for inactives: at the top dose activity, negative = inhibition, most hits filed as inhibitors. actives 0.12% (n = 410,000). TbPYK enzyme, Kinase-Glo Plus ATP luminescence, 45 min; also: potency is read from the fitted curve at half-maximal effect; % is scaled to controls: 0 for no effect and ±100 for the full control effect; nearly all actives have a fitted effect of over 50% in size
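Luminescent Kinase-Glo Plus end-point after 45 min room-temperature reaction of T. brucei pyruvate kinase started with 130 uM ADP (final). Buffer TEA 50 mM pH 7.2 with KCl, MgCl2, BSA, Tween-20; titration-based qHTS with fitted concentration-effect curves.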
CHX counter: affects cycloheximide protein synthesis inhibition readout, counter-screen | actives 12% (n = 300,000) | cell reporter, cycloheximide protein synthesis inhibition counterscreen | max response, %; in the data active = max response mostly above about 13%, no sharp cut-off; inactive = mostly below about 14%; also: read at 38.3 µM for the half of the compounds with a filed dose; 0% is about no effect
Shiga inhibitor: blocks Shiga toxin action in Vero cells; AID 2315; inhibition, % at 38.7 µM; Vero cells, Shiga toxin protein synthesis inhibition reporter; actives 9.2% (n = 290,000); in the data active = inhibition mostly above about 28%, no sharp cut-off; inactive = mostly below about 43%; also: 0% is about no effect
Giardia FBPA inh-1: inhibitors of Giardia lamblia fructose-1,6-bisphosphate aldolase; Potency, µM (series often up to 59.6 µM), for the others: at the highest dose activity, negative = inhibition, most hits filed as inhibitors; A8B2U2; AID 2451; purified Giardia FBPA; actives 0.71% (n = 290,000); also: potency is read from the fitted curve at half-maximal effect; % is scaled to controls: 0 for no effect and ±100 for the full control effect; nearly all actives have a fitted effect of over 55% in size
Target sequence (A8B2U2 whole entry, looked up): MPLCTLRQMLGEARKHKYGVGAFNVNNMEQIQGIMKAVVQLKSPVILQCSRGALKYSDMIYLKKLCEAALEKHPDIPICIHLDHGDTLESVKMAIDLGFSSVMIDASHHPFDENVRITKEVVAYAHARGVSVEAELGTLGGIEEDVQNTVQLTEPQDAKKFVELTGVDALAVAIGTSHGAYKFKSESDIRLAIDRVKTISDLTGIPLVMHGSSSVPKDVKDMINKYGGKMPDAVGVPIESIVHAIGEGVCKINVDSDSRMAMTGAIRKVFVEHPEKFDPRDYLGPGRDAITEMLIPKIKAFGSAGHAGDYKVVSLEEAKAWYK
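40 nM FBPA preincubated 10 min at RT with compound (up to 57.5 uM final), then substrate plus GAPDH/TPI/NAD/arsenate coupling and diaphorase/resazurin added. Fluorescence read after 20 min at RT, 525/598 nm.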
Giardia growth: inhibitors of Giardia lamblia growth. shares compounds with Giardia FBPA inh-1. Giardia lamblia trophozoite growth inhibition. Potency, µM (highest dose often 57.5 µM), for the others: top-dose activity change, negative = inhibition, actives largely listed as inhibitors. actives 5% (n = 1,500);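 also: potency is read from the fitted curve at half-maximal effect; trophozoites exposed to compound for 48 h at 37 °C; % is scaled to controls: 0 for no effect and ±100 for the full control effect; nearly all actives have a fitted effect of over 70% in size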
Mammal cell tox: mammalian cytotoxicity of Giardia aldolase inhibitor hits; shares compounds with Giardia FBPA inh-1; mammalian cell viability counter-screen, qHTS; Potency, µM (doses to about 57.5 µM), for inactives: at the top dose viability change, negative = toxicity, hits mostly inhibitors; actives 4% (n = 1,500); AID 2786;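 also: Chinese hamster ovary cells used as mammalian cytotoxicity surrogate; viability measured as cellular ATP by luminescence; potency is read from the fitted curve at half-maximal effect; compound exposure lasted 48 h before reading; % is scaled to controls: 0 for no effect and ±100 for the full control effect; nearly all actives have a fitted effect of over 60% in size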
Giardia FBPA inh-2: confirmation of Giardia fructose-bisphosphate aldolase inhibitors. shares compounds with Giardia FBPA inh-1. purified Giardia aldolase enzyme activity, qHTS. AID 2787. Potency, µM (doses to about 57.5 µM), for inactives: at the highest dose activity change, negative = inhibition, hits mostly inhibitors. actives 5% (n = 1,500); also: potency is read from the fitted curve at half-maximal effect; % is scaled to controls: 0 for no effect and ±100 for the full control effect; nearly all actives have a fitted effect of over 45% in size
Rabbit aldolase: selectivity test for Giardia aldolase inhibitors: rabbit aldolase; shares compounds with Giardia FBPA inh-1; Rabbit muscle FBPA enzyme inhibition, selectivity counter-screen; Potency, µM (series often up to 57.5 µM), for the others: top-dose activity, negative = inhibition, hits mostly inhibitors; actives 4% (n = 1,500); AID 2794; also: potency is read from the fitted curve at half-maximal effect; % is scaled to controls: 0 for no effect and ±100 for the full control effect; nearly all actives have a fitted effect of over 60% in size
GAPDH coupling: GAPDH inhibition flagged for Giardia aldolase hits | GAPDH coupling enzyme counterscreen, biochemical, qHTS | shares compounds with Giardia FBPA inh-1 | Potency, µM (highest dose often 57.5 µM), for the others: at the top dose activity change, negative = inhibition, usual class: inhibitors | actives 6% (n = 1,500); also: potency is read from the fitted curve at half-maximal effect; % is scaled to controls: 0 for no effect and ±100 for the full control effect; nearly all actives have a fitted effect of over 55% in size
* marks the source's active call; other numbers are inactive results; ? = inconclusive; nt = not tested or not shown; [ ] = another dose, or the depositor's remark. The full list was thinned out, with hits kept by preference. Unless noted, calls follow the shape of the dose curve; as a rule, active = well fitted curve in the direction sought with a large enough effect; inconclusive = small, poorly fitted or top-dose-only effect, or another doubt; inactive = no such curve, though single readings can be large; an effect the other way counts as inactive or inconclusive.

SMILES	LmPK inh	RE007 growth inh	Tb PYK inh	CHX counter	Shiga inhibitor	Giardia FBPA inh-1	Giardia growth	Mammal cell tox	Giardia FBPA inh-2	Rabbit aldolase	GAPDH coupling
COCCN(C(=O)C1CC1)c1nnc(-c2ccc(C)cc2)s1	6%	-9%	-9%	6	36	6%	nt	nt	nt	nt	nt
CCc1cccc(C)c1NC(=S)N(CCCN1CCOCC1)Cc1cccnc1	0%	-6%	-1%	0	-5	16µM*	-2%	8%	6%	13%	10%
CC(NC(=O)[C@H](Cc1c[nH]c2ccccc12)NC(=O)[C@@H]1Cc2ccccc2CN1)c1ccccc1 (stereo partly specified)	0%	-1%	0%	-2	-10	-25%	nt	nt	nt	nt	nt
Brc1ccc2[nH]c3nc(SCCN4CCOCC4)nnc3c2c1	4%	2%	2%	0	-5	-1%	nt	nt	nt	nt	nt
Cc1cc(C)cc(N2C(=O)CC(Sc3ncn[nH]3)C2=O)c1 (stereo unspecified)	-3%	-8%	-15%	-2	-18	20µM*	22%	-4%	4%	4%	11%
Cc1cc(-c2ccccc2)nc(N/N=C/c2cccnc2)n1	-20%	1%	0%	2	22	1%	nt	nt	nt	nt	nt
CCc1ccc(C(=O)c2cn(CC(=O)Nc3ccc4c(c3)OCCO4)c3ccc(C)cc3c2=O)cc1	nt	nt	-1%	nt	nt	nt	nt	nt	nt	nt	nt
CN1CCN(CC(=O)Nc2ccc(S(=O)(=O)N(C)C)cc2)CC1	-10%	2%	-2%	9	8	14µM*	?	-10%	5%	-4%	1%
O=C(Cn1cnc2onc(-c3ccc(F)cc3)c2c1=O)N1CCN(c2ccc(F)cc2)CC1	nt	nt	-1%	nt	nt	nt	nt	nt	nt	nt	nt
CCc1cccc(C)c1NC(=O)CCn1c(=O)c2cccn2c2ccccc21	nt	nt	-2%	nt	nt	nt	nt	nt	nt	nt	nt
C=CCNC(=S)N1CCN(Cc2ccc3c(c2)OCO3)CC1	2%	3%	1%	-2	nt	7.1µM*	-26%	6%	-8%	9%	-6%
O=C(COc1cccnc1[N+](=O)[O-])N1CCN(C(=O)c2ccco2)CC1	2%	0%	-6%	-8	-5	18µM*	6%[10.4 µM]	2%	-6%	8%	-2%
Cc1ccc(C(=O)N/N=C\c2ccccn2)cn1	-1%	21%	2%	40*	63*	7.9µM*	-11%[38.3 µM]	-8%	6%	4%	-8%
Cn1c(=O)c2c([nH]c(=S)n2CCCc2ccccc2)n(C)c1=O	-8%	13%	2.5µM*	-1	nt	10µM*	-20%[10.4 µM]	4%	6%	-17%	16%
O=C(CCC(=O)c1cccs1)NCc1ccccc1Cl	nt	-3%	7%	nt	nt	nt	nt	nt	nt	nt	nt
CN1CCN(C(=S)NC(=O)c2ccc(-c3ccccc3)cc2)CC1	-1%	1%	-24%	-2	19	18µM*	-11%[10.4 µM]	2%	6%	12%	-5%
O=c1nc(N/N=C/c2c[nH]c3ccccc23)cn[nH]1	-22%	0%	-6%	40*	45*	18µM*	3%	2%	-2%	0%	2%
COc1ccc(NC(=O)CNC(c2ccccc2)c2ccccc2)cc1	-3%	7%	2%	1	-9	20µM*	-11%	3%	-2%	1%	-1%
Oc1c(C(Nc2nc3ccccc3s2)c2ccco2)ccc2cccnc12 (stereo unspecified)	-2%	?	-11%	-1	37	16µM*	35%	?	-23%	-3%	-8%
COc1cc(/C=C/C(=O)c2c(O)cc(C)oc2=O)cc(OC)c1O	8%	-12%	-14%	1	-4	16µM*	-3%[10.4 µM]	-12%	?	?	?
Cn1c(=O)cc(C(=O)N/N=C/c2ccc(F)cc2)[nH]c1=O	-1%	-8%	-14%	0	-9	16µM*	122%	14%	5%	-7%	6%
COc1cccc(CN2C(=O)c3ccccc3Sc3ccc(C(=O)OCc4ccco4)cc32)c1	nt	nt	0%	nt	nt	nt	nt	nt	nt	nt	nt
Nc1nc(=S)c2ncn(C3CCCC3)c2[nH]1	-5%	8%	-6%	-2	-6	7.1µM*	-4%[38.3 µM]	6%	-5%	-5%	-8%
Cc1ccc(C(=O)NNC(=O)C(NC(=O)c2cccc(C)c2)C(C)C)cc1 (stereo unspecified)	nt	0%	3%	nt	nt	nt	nt	nt	nt	nt	nt
O=C(O)Cn1c2ccccc2c2n[nH]c(=S)nc21	2%	8%	?	-4	nt	8.9µM*	19%	-3%	7%	4%	8%
Cc1csc(N/N=C/c2ccccn2)n1	-22%[11.5 µM]	?	-23%	15	77	16µM*	-7%[10.4 µM]	25µM*	-3%	-1%	-11%
N/C(=N\NS(=O)(=O)c1ccccc1C(F)(F)F)c1ccccn1	7%	7%	-5%	13	11	18µM*	6%[10.4 µM]	7%	13%	11%	7%
O=S(=O)(NCc1ccccn1)C(F)(F)F	1%	5%	0%	0	1	2.8µM*	2%[10.4 µM]	1%	10%	6%	11%
Cc1ccccc1NC(=O)CCn1nc(-c2ccccc2)c2ccccc2c1=O	nt	nt	3%	nt	nt	nt	nt	nt	nt	nt	nt
